{"source": "PubChem BioAssay (EPA / NIEHS)", "note": "Records with an inconclusive call do not appear. The source made the active and inactive calls. The calls were made as follows: active = hit-call score of the fitted dose curve at least 0.9, where 1 is the maximum; inconclusive = response in the unintended direction; inactive = score below 0.9.", "data": [{"target": "human Opioid Receptor Delta 1 (Opiate D1), OPRD1 (gene 4985) (UniProt P41143)", "sequence (P41143 whole entry, looked up)": "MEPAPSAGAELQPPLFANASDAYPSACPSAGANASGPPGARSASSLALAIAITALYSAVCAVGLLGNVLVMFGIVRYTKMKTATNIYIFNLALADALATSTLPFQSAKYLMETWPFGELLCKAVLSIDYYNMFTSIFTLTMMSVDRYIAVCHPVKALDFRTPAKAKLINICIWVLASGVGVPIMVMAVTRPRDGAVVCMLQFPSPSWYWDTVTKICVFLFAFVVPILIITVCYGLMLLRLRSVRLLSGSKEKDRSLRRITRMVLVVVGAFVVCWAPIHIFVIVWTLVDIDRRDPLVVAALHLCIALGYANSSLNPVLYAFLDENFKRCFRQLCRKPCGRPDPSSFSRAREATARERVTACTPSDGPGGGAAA", "test": "NVS_GPCR_hOpiate_D1: NovaScreen (NVS) G Protein-Coupled Receptor Assay for human Opioid Receptor Delta 1 (Opiate D1) (AID 2283280)", "procedure": "NVS_GPCR_hOpiate_D1 is a biochemical, single-readout assay that uses extracted gene-proteins from CHO in a cell-free assay. Measurements were taken 1 hour after chemical dosing in a 96-well plate.NVS_GPCR_hOpiate_D1 is one of one assay component(s) measured or calculated from the NVS_GPCR_hOpiate_D1 assay. It is designed to make measurements of radioligand binding, a form of binding reporter, as detected with scintillation counting signals by Filter-based radiodetection technology.Data from the assay component NVS_GPCR_hOpiate_D1 was analyzed into 1 assay endpoint. This assay endpoint, NVS_GPCR_hOpiate_D1, was analyzed in the positive analysis fitting direction relative to DMSO as the negative control and baseline of activity. Using a type of binding reporter, loss-of-signal activity can be used to understand changes in the binding as they relate to the gene OPRD1. Furthermore, this assay endpoint can be referred to as a primary readout, because the performed assay has only produced 1 assay endpoint. To generalize the intended target to other relatable targets, this assay endpoint is annotated to the gpcr intended target family, where the subfamily is rhodopsin-like receptor.\nBinding assays used specific radioligands (tritiated, iodinated) with non-radioactive competitive displacement ligands in agonist or antagonist protocols (as indicated) and various reference compounds and inhibitors to titrate specific binding to receptors and transporters. Most enzyme assays (CYPs, kinases, phosphatases, proteases, HDACs) used recombinant protein and specific substrates (fluorescence mostly, some colorimetric and radioactive) and inhibitors, followed by a biochemical separation of substrate and product. All assays for the biochemical HTS were initially run in duplicate at a single concentration (10 uM for CYP450 assays and 25 uM for all others). […] Each assay was run with positive and negative controls, and concurrent controls on every plate. The follow-up (secondary) screen tested active chemical-pairs in concentration series, as well as a few additional assays not tested in the primary screen, some selected negative inactives, and several cases re-run in the concentration series for confirmatory purposes.", "values": [{"compound": "CCCCCCCCOC(=O)c1cc(O)c(O)c(O)c1", "AC50": "16.4 µM (active)"}, {"compound": "CC(C)(C)c1csc(-c2cc3cc(OCc4ccccc4CC(=O)O)ccc3o2)n1", "outcome": "inactive"}, {"compound": "CCN(CC)C(=O)c1cc(S(=O)(=O)Cc2ccccc2)c(N2CCC(c3ccccc3)CC2)cc1N(CC)CCN(C)C", "AC50": "14.2 µM (active)"}, {"compound": "CC/C(=C(/CC)c1ccc(O)cc1)c1ccc(O)cc1", "outcome": "inactive"}, {"compound": "CCN(Cc1cccnc1)C(=O)c1cccc(Cl)c1[C@]1(C)C(=O)N(Cc2ccc(OC)cc2OC)c2ccc(Cl)cc21", "AC50": "2.01 µM (active)"}, {"compound": "NCc1cccc(C2CCN(C(=O)c3ccc(C#Cc4ccccc4F)o3)CC2)c1", "AC50": "10.2 µM (active)"}, {"compound": "CC[C@H](NC(=O)c1cc(F)ccc1NS(=O)(=O)c1cccc2cccnc12)c1ccccc1", "outcome": "inactive"}, {"compound": "CN(C)C(=O)C1(N2CCCCC2)CCN(CC[C@@]2(c3ccc(Cl)c(Cl)c3)CN(C(=O)c3ccccc3)CCO2)CC1", "AC50": "10.3 µM (active)"}, {"compound": "C[C@]12CC[C@@H]3c4ccc(O)cc4CC[C@H]3[C@@H]1CCC2=O", "outcome": "inactive"}, {"compound": "CN(C)c1ccc(C(=C2C=CC(=[N+](C)C)C=C2)c2ccc(N(C)C)cc2)cc1", "AC50": "8.5 µM (active)"}, {"compound": "CCOC(=O)O[C@H](C)OC(=O)c1ccc2c(c1)cc(C(=O)NC1CCN(C(C)C)CC1)n2Cc1cc(-c2ccc(Cl)s2)on1", "AC50": "3.36 µM (active)"}, {"compound": "Cc1cc(F)ccc1-c1cc(N2CC[C@@H](O)[C@H]2CO)ncc1N(C)C(=O)C(C)(C)c1cc(C(F)(F)F)cc(C(F)(F)F)c1", "AC50": "15.8 µM (active)"}]}]}
